PLK1 PBD inh = PLK1 (human) polo-box domain binding inhibition; Potency, µM, without a hit: max response, negative = inhibition, usual class: inhibitors; Plk1 PBD binding of FITC phosphopeptide, fluorescence polarization; 360,000 tested, 2.8% active; further: series mostly up to about 57 µM; on the % scale 0 is the no-effect control and ±100 the full control effect; nearly all actives have a fitted effect of over 65% in size
Target sequence (P53350 whole entry, looked up, the tested form may be a part): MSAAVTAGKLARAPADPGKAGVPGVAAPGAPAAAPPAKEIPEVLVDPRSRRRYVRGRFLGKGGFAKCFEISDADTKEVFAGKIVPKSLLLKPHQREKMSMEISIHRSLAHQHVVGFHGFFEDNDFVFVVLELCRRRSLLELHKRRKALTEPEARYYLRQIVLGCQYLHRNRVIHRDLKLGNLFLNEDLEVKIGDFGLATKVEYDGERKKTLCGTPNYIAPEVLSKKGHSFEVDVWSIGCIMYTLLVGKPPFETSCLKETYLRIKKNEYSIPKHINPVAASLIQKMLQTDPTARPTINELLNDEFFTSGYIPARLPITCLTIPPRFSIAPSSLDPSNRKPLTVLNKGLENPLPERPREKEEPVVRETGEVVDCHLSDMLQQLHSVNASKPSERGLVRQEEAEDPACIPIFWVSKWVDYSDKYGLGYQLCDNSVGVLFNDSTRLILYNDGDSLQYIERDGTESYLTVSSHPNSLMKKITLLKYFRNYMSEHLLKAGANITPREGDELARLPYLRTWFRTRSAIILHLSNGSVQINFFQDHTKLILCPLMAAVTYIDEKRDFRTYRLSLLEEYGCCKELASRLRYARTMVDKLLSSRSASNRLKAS
Sfp PPTase inh = blocks B. subtilis Sfp PPTase activity. Biochemical Sfp PPTase activity, qHTS. Q9F4F7. AID 1490. Potency, µM, for the others: largest response in the series, negative = inhibition, most hits filed as inhibitors. 310,000 tested, 3.5% active;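 further: the enzyme is Sfp with the accession as filed and its product quenches rhodamine fluorescence; 0% = enzyme reaction without inhibitor and -100% = no enzyme wells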
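Buffer: 50 mM Hepes-Na pH 7.6, 10 mM MgCl2, 0.01% Nonidet P-40, 0.01% BSA. Enzyme 15 nM, pre-exposed to compound 15 min; substrates then added and fluorescence change tracked over 30 min.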
G9a block = G9a (human) methyltransferase inhibition; Q96KQ7; G9a H3K9 monomethylation, AlphaScreen, 2 h; Potency, µM (doses to about 102 µM), for the others: top-dose activity, negative = inhibition, hits mostly inhibitors; 350,000 tested, 8.8% active; AID 504332; further: on the % scale 0 is the no-effect control and ±100 the full control effect; nearly all actives have a fitted effect of over 75% in size
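Chemiluminescent proximity detection of H3K9 monomethylation, read after 10 min bead incubation in the dark. Reaction: 20 nM G9a, 500 nM biotin-H3K9 peptide, 20 uM SAM cofactor, 2 h, room temperature, following 15 min enzyme-compound preincubation.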
JMJD2A Tudor = blocks the human JMJD2A Tudor domain; AlphaScreen JMJD2A-Tudor / H3K4me3 peptide binding; 390,000 tested, 4.4% active; Potency, µM (doses to about 114 µM), without a hit: at the top dose activity change, negative = inhibition, most hits filed as inhibitors; AID 504339; O75164; further: on the % scale 0 is the no-effect control and ±100 the full control effect; nearly all actives have a fitted effect of over 50% in size
HP1b binding inh = HP1-beta chromodomain-methylated histone interaction inhibition; P83916; 390,000 tested, 0.56% active; AlphaScreen HP1-beta / biotin-H3K9me3 peptide binding; Potency, µM (highest dose often 114 µM), without a hit: at the highest dose activity change, negative = inhibition, most hits filed as inhibitors; further: nearly all actives have a fitted effect of over 70% in size
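AlphaScreen: HP1-beta (50 nM) preformed 30 min with biotin-H3(1-18)K9me3 peptide (50 nM) in PBS pH 7.4, 0.01% Tween-20. Compound added for 30 min at RT, then streptavidin donor/nickel chelate acceptor beads (10 ug/mL) for 30 min.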
BAZ2B inh = blocks human BAZ2B; AlphaScreen BAZ2B-H3K14Ac peptide displacement; Potency, µM (titrated, usually from 114 µM), without a hit: at the highest dose activity change, negative = inhibition, usual class: inhibitors; 360,000 tested, 4.4% active; AID 504333; further: on the % scale 0 is the no-effect control and ±100 the full control effect; nearly all actives have a fitted effect of over 60% in size
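In this displacement format the biotinylated H3(5-23) peptide acetylated at Lys14 serves as ligand at 50 nM, with BAZ2B at 50 nM in PBS pH 7.4 containing 0.01% Tween-20. Donor and acceptor beads are 10 ug/mL final.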
An asterisk follows results filed as active; ? = inconclusive; . = no result given; ! = not confirmed by another sample; [ ] = remark or other dose. A selection: hits, their analogues and other compounds. The true share with any hit is near 12%. The call rests on the fitted dose curve; in most records, active means well fitted curve in the direction sought with a large enough effect; inconclusive means small, poorly fitted or top-dose-only effect, or another doubt; inactive means no such curve, though single readings can be large; an effect the other way counts as inactive or inconclusive. Potency means the concentration at half of the fitted maximal effect.

SMILES | PLK1 PBD inh | Sfp PPTase inh | G9a block | JMJD2A Tudor | HP1b binding inh | BAZ2B inh
C=C1CCN(c2ccc(C(=O)O)cc2[N+](=O)[O-])CC1 | ? | . | . | -14% | 56% | .
O=[S@]1Oc2ccccc2-c2ccccc21 | 2.1µM* | . | . | -9% | 35% | .
Cc1ccc(N2CC(NC(=O)N3CCN(C(=O)c4ccco4)CC3)CC2=O)cc1 (centres undefined) | -9% | . | 14%[0.501 µM] | -5% | 17% | 15%
COCCNC(=O)CSc1ccc(Cl)cc1 | 2% | 18% | 0%[59 µM] | 10% | 43% | -17%
C/C(=N\Nc1ccc(C(=O)O)cc1)c1ccc2c(c1)Nc1ccccc1S2 | 30µM* | -21% | 11µM* | ? | ? | 50µM*
CCCCC(=O)NC(=S)Nc1nnn(CCC)n1 | -5% | 14µM* | 10µM* | 3.5µM* | -2% | 71µM*
CC1CCCCN1Cc1nc2ccccc2c(=O)[nH]1 (centres undefined) | 3% | -9% | 5%[12.7 µM] | 79µM* | 15% | -33%
CC(C)c1ccc2c(c1)C(=O)NC(C)(C)C2 | 27µM* | 12% | 11% | ? | 17% | -5%
O=C(Cn1cc2c(n1)CCCC2)Nc1ccccc1Cl | 24µM* | 11% | 3%[59 µM] | -30% | 8% | 1%
Cc1cc(=O)n(CC(=O)NCCC(C)C)c2c1c(C)nn2C | . | . | 10%[59 µM] | -10% | 18% | -1%
Cc1cccc(-n2c(CNC(=O)c3ccc(S(=O)(=O)N4CCCC4)cc3)n[nH]c2=S)c1 | -6% | -17% | 0.71µM* | 10µM* | 14% | -4%
CCc1c(C)sc2c1CCN(C(=O)Nc1cc(Cl)c(OC)cc1OC)C2c1ccccc1 (centres undefined) | . | . | -33%[59 µM] | ? | ? | ?
COc1ccccc1NC(=O)/C=C/c1ccc2c(c1)OCO2 | 1% | 1% | 15%[59 µM] | -18% | 25% | -13%
CC(=O)Nc1ccc(S(=O)(=O)NCCSc2ccccn2)cc1 | -3% | 6% | 2.5µM* | ? | 63% | -4%
CCc1cc(OCCCCNCc2ccccc2)ccc1Cl | -7% | -13% | ? | 6.3µM* | 25% | ?
O=C(COC(=O)CCCC1=NS(=O)(=O)c2ccccc2N1)Nc1ccccc1 | -8% | 8% | 2% | -5% | 57% | -12%
c1ccc(CN2CCC3(CC2)Nc2ccccc2CO3)cc1 | -23% | 8% | 0%[12.7 µM] | -19% | 14% | 10%
COCCNc1nc(=S)[nH]c2cc(OC)c(OC)cc12 | -12% | -11% | 35µM* | ? | 40% | -28%
N=C(N)c1ccc(N)cc1 | -15% | . | 1µM*! | -2% | 53% | -1%
O=C(Cc1ccc(Cl)cc1)Nc1cc(S(=O)(=O)N2CCOCC2)ccc1N1CCCC1 | -9% | 9% | 45µM* | -7%[11.4 µM] | 36% | -9%
COc1c(C=O)c(O)cc2c1C(=O)c1ccccc1C2=O | . | ? | 5µM* | . | . | .
COc1ccc(CCn2c(-c3ccco3)nc3nc4ccccc4nc32)cc1 | -7% | 35µM* | -39%[12.7 µM] | -8% | 22% | 15%
COCCn1c(=O)cnc2cnc(Nc3cccc(OC)c3)nc21 | . | 16% | 6%[0.501 µM] | . | . | .
CC(/C=C/c1ccccc1)=N\Nc1nc2c(c(=O)[nH]c(=O)n2C)n1CCO | -7% | 40µM* | ? | -5% | 35% | -14%
Cc1cc(C)c(NC(=O)CSc2nnc(-c3ccncc3)n2Cc2ccco2)c(Cl)c1 | -5% | 20µM* | 50µM* | -18% | 17% | 11%
SMILES | PLK1 PBD inh | Sfp PPTase inh | G9a block | JMJD2A Tudor | HP1b binding inh | BAZ2B inh
O=C(CSc1nc2ccccc2s1)NC(=O)NCc1ccco1 | -22% | -29% | 45µM* | ? | -1% | ?
CCOc1cc(N2CCOCC2)c(OCC)cc1NC(=O)CN1CCC(Cc2ccccc2)CC1 | -12% | -5% | 50µM* | 22µM* | 25µM* | 32µM*
N#CC(C#N)=Cc1cccn1-c1ccc(C(=O)O)cc1 | ? | 23% | 11µM* | ? | ? | 20µM*
Cc1ccc(N=Nc2[nH]c3ccccc3c2O)cc1 | -21% | -14% | 14µM* | ? | 32% | 56µM*
O=C(NCC1CCCO1)c1ccc2c(=O)n(CCc3ccccc3)c(=O)[nH]c2c1 (centres undefined) | -9% | 18% | 17%[2.33 µM] | -12% | 21% | -5%
N#Cc1nc(-c2cccs2)oc1NCC1CCCO1 (centres undefined) | 2% | 13% | 21%[12.7 µM] | -14% | 22% | 1%
CCN(CC)CCN(C(=O)c1cc2ccccc2cc1OC)c1nc2ccc(F)cc2s1 | -6% | -26% | 40µM* | 32µM* | 19% | ?
O=C(N/N=C/c1ccc(O)cc1O)/C(=C/c1ccccc1)CCO | -3% | 26% | 46%[59 µM] | 79µM* | 12% | -39%
Cc1ccccc1C(=O)Nc1ccccc1N1CCCCC1 | -4% | -6% | 277% | 71% | 154% | 61%
Cc1cccnc1NC(=O)c1ccc2c(c1)OCCO2 | -3% | . | 0% | -9% | 24% | 13%
CCN(CC)CCC(C)OC(c1ccccc1)c1ccccc1 (centres undefined) | 8% | 17% | ? | 25µM* | 25% | -39%
CCSc1ccccc1C(=O)Nc1ccc(S(=O)(=O)NC(C)=O)cc1 | -24% | 25µM* | . | 50µM* | 7% | -14%
CCSc1ccccc1C(=O)N1CCN(Cc2ccc3c(c2)OCO3)CC1 | -22% | ? | 7.9µM* | -28% | 5% | 5%
CC(C)CN(C(=O)COC(=O)C(C)N1C(=O)c2ccccc2C1=O)c1c(N)n(Cc2ccccc2)c(=O)[nH]c1=O (centres undefined) | -1% | . | 35µM* | -1% | 12% | 3%
CC1CCC(NC(=O)CN2C(=O)C3CC=CCC3C2=O)CC1 (centres undefined) | -4% | . | 13%[12.7 µM] | -5% | 68% | 10%
Cc1cnc(NC(=O)c2c(Cl)cnn2C)s1 | 2% | 0% | 1% | 8% | 32% | -26%
Cc1cc2nc(/C(C#N)=C\c3ccc(-c4ccccc4C(=O)O)o3)[nH]c2cc1C | 79% | -3% | ? | -16% | 4% | ?
COc1ccc(Cn2nnnc2C(c2ccccn2)N2CCN(c3cc(Cl)ccc3C)CC2)cc1 (centres undefined) | -4% | 2% | 22µM* | ? | 6% | ?
COC(=O)[C@@H]1[C@@H]2C[C@H]3c4[nH]c5cc(OC)ccc5c4CCN3C[C@@H]2C[C@H](OC(=O)c2cc(OC)c(OC)c(OC)c2)[C@H]1OC | . | 9% | ? | . | . | .
Nc1nc(-c2ccc3c(c2)CCC(=O)N3)cs1 | -7% | 40µM* | 45µM* | -12% | 26% | -18%
Cc1nnc(SCCN2CCOCC2)n1C | -3% | ? | 35µM* | 1µM* | ? | ?
COc1ccc(NC(=O)N2CCCC3(CCN(C(=O)c4cccn4C)CC3)C2)cc1 | . | 3% | 10%[12.7 µM] | . | . | .
C[C@@H]1[C@H](C)CC[C@@]2(C(=O)O[C@H]3O[C@@H](CO[C@H]4O[C@@H](CO)[C@@H](O[C@H]5O[C@@H](C)[C@@H](O)[C@@H](O)[C@@H]5O)[C@@H](O)[C@@H]4O)[C@@H](O)[C@@H](O)[C@@H]3O)CC[C@]3(C)C(=CC[C@H]4[C@@]5(C)C[C@@H](O)[C@@H](O)[C@](C)(CO)[C@@H]5CC[C@@]43C)[C@@H]12 | . | 5% | 20%[21.5 µM] | . | . | .
O=C(NCc1nnc(-c2cc3ccccc3[nH]2)o1)c1ccccc1 | . | . | . | -20% | . | .
CC1NC(=O)NC1CCCCCC(=O)Nc1ccc(F)cc1 (centres undefined) | -11% | 9% | ? | 0.32µM* | ? | -1%
